Experimental data from PubChem BioAssay AID504848 (National Center for Advancing Translational Sciences (NCATS), 2011).
About 1,400 (61%) of roughly 2,300 compounds were called active. Not shown: some 29% with an inconclusive outcome. Calls follow the shape of the dose curve; as a rule, active = well fitted inhibition curve with a large enough effect; inconclusive = small, poorly fitted or top-dose-only effect, or effect the other way; inactive = no such curve, though single readings can be large or run the other way. So high a share suggests a set chosen from earlier hits. The list shows a part of the results.

Assay: Confirmation screen for delayed death inhibitors of the malarial parasite plastid, 96 hour incubation; also: nearly all actives have a fitted effect of over 60% in size
Settings: P. falciparum luciferase growth in erythrocytes; series mostly up to 28.7 µM; activity change, negative = inhibition: at the top concentration
Outline: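 Erythrocytes infected with luciferase-expressing P. falciparum (2% hematocrit, 0.1% parasitemia final) in RPMI 1640 with 0.5% Albumax, exposed to compounds 96 h at 37 C, 5% CO2. Growth inhibition read as decreased luciferase luminescence.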
% is scaled to controls: 0 for no effect and ±100 for the full control effect; potency is read from the fitted curve at half-maximal effect.

Structure (SMILES) | Potency | activity change, negative = inhibition
Cc1cc(C)nc(SCC(=O)c2ccc(C)c(C)c2)n1 | 12.6 µM (active) | 
Cc1cccc(Nc2nc3c(S(=O)(=O)c4ccccc4)nnn3c3ccccc23)c1C | 3.98 µM (active) | 
Cc1ccc(Oc2nc3ccccn3c(=O)c2/C=C(\C#N)C(=O)NC2CCS(=O)(=O)C2)c(C)c1 (stereo not given) | 10 µM (active) | 
Cc1ccc(NC(=O)c2cc(C(C)(C)C)nn2Cc2ccccc2)cc1 | 12.6 µM (active) | 
CC(=O)N1CCN(S(=O)(=O)c2cccc(C(=O)NCCC3=CCCCC3)c2)CC1 | 12.6 µM (active) | 
Cc1ncc(CO)c(/C=N/NC(=S)Nc2ccc(F)cc2)c1O | 14.1 µM (active) | 
Cc1cc(C)n(-c2ccc(C(=O)Nc3ccc(S(=O)(=O)NCc4ccco4)cc3)cc2)n1 | 8.91 µM (active) | 
CN(CC(=O)Nc1ccc(F)c(Cl)c1)S(=O)(=O)c1ccc2c(c1)n(C)c(=O)c(=O)n2C | 10 µM (active) | 
C=C1C(=O)O[C@@H]2[C@H]1CC[C@H](C)[C@]1(O)CCC(=O)[C@@]21C | 7.08 µM (active) | 
CCOc1ccc(NC(=O)CC2C(=O)N(c3ccccc3)C(=O)N2CCOC)cc1 (stereo not given) |  | -4.39% (inactive)
CCCNC(=O)COc1coc(CN2CCN(c3cccc(Cl)c3)CC2)cc1=O | 10 µM (active) | 
COc1ccc(NS(=O)(=O)c2cc(OCC(N)=O)c(C)cc2Cl)cc1 | 5.01 µM (active) | 
Cc1nn(-c2ccccc2)c(C)c1/C=N/n1c(-c2ccccc2Br)n[nH]c1=S | 11.2 µM (active) | 
CCn1nc(C)c(NC(=O)CC23CC4CC(CC(C4)C2)C3)c1C |  | -11.8% (inactive)
O=S(=O)(Nc1cccc2ncccc12)c1cccs1 | 3.55 µM (active) | 
Cc1cc(C)n(Cc2ccc(C(=O)N/N=C/c3ccc(-c4ccc([N+](=O)[O-])cc4)o3)o2)n1 | 5.01 µM (active) | 
CC(C)[C@H](NC(=O)N1CCn2c1nc1ccccc12)C(=O)N[C@H](C(=O)O)c1ccccc1 |  | -11.3% (inactive)
CO[C@H]1[C@H](O[C@H]2O[C@@H](C)[C@@H](O[C@@H]3C[C@](C)(O)[C@H](O)[C@H](C)O3)[C@@H](N(C)C)[C@@H]2O)[C@@H](CC=O)C[C@@H](C)[C@@H](O[C@H]2CC[C@H](N(C)C)[C@H](C)O2)/C=C\C=C/C[C@@H](C)OC(=O)C[C@H]1O | 2.51 µM (active) | 
CCCCNC(=O)c1onc(CSc2ccc(Cl)cc2)c1C(=O)O |  | -5.24% (inactive)
CCOc1cc(/C=C/c2cc(C(F)(F)F)[nH]c(=O)n2)ccc1O | 14.1 µM (active) | 
COc1ccc2c(CC(=O)OCC(=O)Nc3cccc(S(N)(=O)=O)c3)coc2c1 |  | -6.15% (inactive)
Nc1cc[n+](CC(=O)c2ccc3c(c2)OCCO3)cc1 | 4.47 µM (active) | 
Cc1ccccc1C1c2[nH]c3ccccc3c2CCN1Cc1cccn1-c1ncccn1 (stereo not given) | 14.1 µM (active) | 
COc1ccc(OC)c(-c2nc(C(=O)NC3CCN(Cc4ccccc4)CC3)cc3c2[nH]c2ccccc23)c1 | 4.47 µM (active) | 
Cc1ccc(S(=O)(=O)N2CCN(c3ccc(C(=O)N4CCOCC4)cc3[N+](=O)[O-])CC2)cc1 | 4.47 µM (active) | 
O=C(C[n+]1ccccc1)Nc1ccc(Cl)c([N+](=O)[O-])c1 | 7.08 µM (active) | 
CCOC(=O)c1ccc(N2N=C(C)/C(=C/C=C/c3ccco3)C2=O)cc1 | 5.62 µM (active) | 
Cc1ccc(NC(=O)COc2ccccc2C#N)cc1S(=O)(=O)N1CCCCCC1 | 12.6 µM (active) | 

Structure (SMILES) | Potency | activity change, negative = inhibition
CSc1ccc(CNc2cccc3ccccc23)cc1 |  | -25.4% (inactive)
CC(C)N1C/C(=C/c2ccsc2)C(=O)/C(=C/c2ccsc2)C1 | 5.62 µM (active) | 
Cc1cc(=O)oc2ccc(OCC(=O)N3CCc4ccccc43)cc12 | 6.31 µM (active) | 
COc1ccc(C)cc1NC(=O)C(Sc1nnc(Nc2cc(C)ccc2OC)s1)c1ccccc1 (stereo not given) | 14.1 µM (active) | 
O=C(C[n+]1cc(Br)cc2ccccc21)c1ccccc1 | 5.01 µM (active) | 
COc1ccccc1OCC(=O)Nc1cc(Cl)ccc1Oc1ccccc1 |  | -9.22% (inactive)
Cc1cccc2cc3c(nc12)SC(=NCC1CCCO1)N(Cc1ccco1)C3 (stereo not given) | 2 µM (active) | 
CCc1ccc(Nc2n[n+](-c3ccccc3)c(-c3cccc(Cl)c3Cl)s2)cc1 | 2.82 µM (active) | 
Cc1nc(-c2ccc(S(=O)(=O)N3CCCN(CCc4ccccc4)CC3)s2)cs1 | 3.55 µM (active) | 
CC(C)CNC(=O)C(=O)Nc1cc2c3c(c1)C(C)C(=O)N3CCC2 (stereo not given) | 14.1 µM (active) | 
COc1ccc(C2CC(c3cccs3)=NN2C(=O)CSc2nnc(N)s2)cc1OC (stereo not given) | 11.2 µM (active) | 
CCOCCCNC(=O)/C(C#N)=C/c1ccc(-c2ccc(S(=O)(=O)N3CCOCC3)cc2)o1 | 11.2 µM (active) | 
Cc1[nH]c(=O)c(C(=O)/C=C/c2ccccc2F)c2c1CCCC2 | 5.62 µM (active) | 
CCOC(=O)C1=C(NC(=S)NC(=O)c2ccccc2)c2ccccc2CC1(C)CC (stereo not given) | 11.2 µM (active) | 
O=C(NC(Cc1ccccc1)c1nc2ccccc2[nH]1)C1CC(=O)N(c2ccc3c(c2)OCCO3)C1 (stereo not given) | 14.1 µM (active) | 
COc1ccc(NC(=S)N2CCC(Cc3ccccc3)CC2)cc1OC | 12.6 µM (active) | 
CCOc1ccc(-c2c(C(=O)N/N=C/c3ccc(OC(C)C)cc3)nnn2-c2nonc2N)cc1 | 12.6 µM (active) | 
CC1=CC(C)(C)N2C(=O)C3(NCCc4c3[nH]c3ccccc43)c3cc(C)cc1c32 (stereo not given) | 11.2 µM (active) | 
CC(C)OCCCNc1ncnc2c1[nH]c1ccc(F)cc12 | 4.47 µM (active) | 
CC(C)Cc1ccc(C(=O)Nc2ccc(Cc3ccncc3)cc2)o1 | 10 µM (active) | 
COc1cccc(/C=N/N2CCN(C3c4ccccc4-c4ccccc43)CC2)c1O | 14.1 µM (active) | 
Cc1ccsc1/C=N/NC(=O)c1nnn(-c2nonc2N)c1-c1ccc2c(c1)OCO2 | 0.891 µM (active) | 
Cc1cccc(NC(=O)COC(=O)c2cccc3c2C(=O)c2ccccc2C3=O)c1C | 12.6 µM (active) | 
N#CCc1nc(C(c2ccccc2)c2ccccc2)no1 | 7.08 µM (active) | 
O=S(=O)(Nc1ccc(O)c(Sc2nc3ccccc3s2)c1)c1cccc2ccccc12 | 12.6 µM (active) | 
Nc1ccc[n+](CC(=O)c2ccccc2)c1 | 12.6 µM (active) | 
O=C(Nc1ccc(Cl)cc1)c1ccc(CN2CCc3ccccc3C2)cc1 | 14.1 µM (active) | 
